# High-throughput results from PubChem.
# Hits are enriched below; roughly 18% of the tested compounds scored in any of these assays.
# KAT2A inh = qHTS Assay for Inhibitors of GCN5L2. Histone acetyltransferase KAT2A (Homo sapiens), Q92830. GCN5L2 HAT assay, ThioGlo1 CoA-SH fluorescence. Potency, µM (titrated, usually from 58.9 µM), for inactives: at the top dose activity change, negative = inhibition, most hits filed as inhibitors. 390,000 tested, 0.21% active. AID 504327, 2011
#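 GCN5L2 (20 nM) in 50mM HEPES pH 7.5, 0.1mM EDTA, 0.01% Tween-20 preincubated 15 min with compounds at room temperature. Reaction started with H3(1-25) 75uM, acetyl-CoA 70uM, ThioGlo1 50uM; CoA-thiol fluorescence (Ex340/Em540) read at 0 and 20 min.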
# TDP1 cell noCPT = qHTS for Inhibitors of human tyrosyl-DNA phosphodiesterase 1 (TDP1): qHTS in cells in absence of CPT; DT40 Tdp1-/- hTDP1 cells, no CPT, ATP luminescence, 48 h; 420,000 tested, 15% active; Potency, µM (series often up to 46.2 µM), without a hit: at the top dose activity change, negative = growth inhibition, most hits filed as inhibitors; further: nearly all actives have a fitted effect of over 55% in size
#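 Chicken DT40 Tdp1-/- cells stably complemented with human TDP1 were seeded at 400 cells/well with DMSO in place of 20 nM camptothecin. After compound pinning, cells grew at least 48 hr at 37 °C; viability read by CellTiter-Glo luminescence.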
# PLK1 PBD block = qHTS for Inhibitors of PLK1-PDB (polo-like kinase 1 - polo-box domain): Primary Screen. Serine/threonine-protein kinase PLK1 (Homo sapiens), P53350. Potency, µM, for the others: max response, negative = inhibition, most hits filed as inhibitors. Plk1 PBD binding of FITC phosphopeptide, fluorescence polarization. 360,000 tested, 2.8% active; further: series mostly up to about 57 µM; nearly all actives have a fitted effect of over 65% in size
# TDP1 block = qHTS Assay for Inhibitors of Tyrosyl-DNA Phosphodiesterase (TDP1); Tyrosyl-DNA phosphodiesterase 1 (Homo sapiens), Q9NUW8; recombinant TDP1, AlphaScreen DNA substrate cleavage; Potency, µM (titrated, usually from 130 µM), for the others: top-dose activity change, negative = inhibition, usual class: inhibitors; 350,000 tested, 0.28% active; further: nearly all actives have a fitted effect of over 40% in size
#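 Signal: AlphaScreen proximity between streptavidin donor and anti-FITC acceptor beads on intact substrate. Reaction: Tdp1 1 nM, substrate 15 nM final, 5 min RT after 15 min compound preincubation.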
# VDR inh = Inhibitors of the vitamin D receptor (VDR): qHTS. Vitamin D3 receptor (Homo sapiens), P11473. VDR-SRC2-3 peptide fluorescence polarization, 2 h. Potency, µM, without a hit: max response, negative = inhibition, most hits filed as inhibitors. 400,000 tested, 0.93% active. AID 504847, 2011
# Target sequence (P11473 whole entry, looked up): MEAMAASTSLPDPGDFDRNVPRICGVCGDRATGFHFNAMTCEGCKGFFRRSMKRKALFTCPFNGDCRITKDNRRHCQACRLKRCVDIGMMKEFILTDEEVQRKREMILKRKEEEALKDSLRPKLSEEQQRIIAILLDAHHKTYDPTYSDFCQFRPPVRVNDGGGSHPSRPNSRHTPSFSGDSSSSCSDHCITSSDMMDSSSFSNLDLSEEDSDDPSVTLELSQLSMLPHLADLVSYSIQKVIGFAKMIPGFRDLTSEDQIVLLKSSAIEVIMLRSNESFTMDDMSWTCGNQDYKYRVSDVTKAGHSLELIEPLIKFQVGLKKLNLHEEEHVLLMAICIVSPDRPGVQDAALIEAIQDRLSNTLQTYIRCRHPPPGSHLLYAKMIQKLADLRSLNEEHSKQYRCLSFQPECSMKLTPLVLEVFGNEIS
#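 After 23 nl compound addition and a short centrifugation, plates sat for 2 hours at ambient temperature; polarization of fluorescence then indicated loss of VDR binding to peptide SRC2-3.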
# DT40 TDP1 CPT = qHTS for Inhibitors of human tyrosyl-DNA phosphodiesterase 1 (TDP1): qHTS in cells in presence of CPT; 420,000 tested, 12% active; chicken DT40 Tdp1-/-;hTDP1 cells + 20 nM CPT, ATP luminescence, 48 h; Potency, µM (titrated, usually from 46.2 µM), inactives show top-dose activity change, negative = growth inhibition, actives largely listed as inhibitors; further: nearly all actives have a fitted effect of over 55% in size
#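 Chicken DT40 Tdp1-/- cells complemented with human TDP1, 400 cells/well, exposed to compounds plus 20 nM camptothecin for at least 48 h at 37 C; viability read as ATP content by CellTiter-Glo luminescence.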
# An asterisk follows results filed as active; ? = inconclusive; nt = not tested or not shown; [ ] = another dose, or the depositor's remark. The call rests on the fitted dose curve; in most records, active means well fitted curve in the direction sought with a large enough effect; inconclusive means small, poorly fitted or top-dose-only effect, or another doubt; inactive means no such curve, though single readings can be large; an effect the other way counts as inactive or inconclusive. On the % scale 0 is the no-effect control and ±100 the full control effect; potency means the concentration at half of the fitted maximal effect.
SMILES,KAT2A inh,TDP1 cell noCPT,PLK1 PBD block,TDP1 block,VDR inh,DT40 TDP1 CPT
C[C@@H](C[C@@H](O)[C@H](O)C(C)(C)O)[C@@H]1CC[C@]2(C)C3=CC[C@H]4C(C)(C)C(=O)CC[C@]4(C)[C@H]3CC[C@@]12C,-11%,6.5µM*,4%,5%,-17%,7.3µM*
OCCN(CCO)CC(O)COc1ccc(C23CC4CC(CC(C4)C2)C3)cc1 (stereo not drawn),-4%,7.3µM*,-7%,0%,2%,7.3µM*
CC(C)CC(NC(=O)OCc1ccccc1)C(=O)NC(Cc1c[nH]c2ccccc12)C(=O)O (stereo not drawn),nt,-11%,-4%,nt,nt,-11%
O=C(NC1CCN(C(=S)NCCc2ccccc2)CC1)C1CC1,1%,-2%,-14%,-3%,9%,-1%
CCN(CC(F)(F)C(F)F)S(=O)(=O)c1ccc(NC(=O)OC)cc1,-27%,16µM*,3.8µM*,5%,?,26µM*
C=C1C=C(C)n2ncc(C(=O)Nc3ccc(C)cn3)c2N1,nt,?,nt,nt,nt,-20%
O=C(NC(=S)Nc1ccc(Cl)cn1)c1cc([N+](=O)[O-])ccc1N1CCOCC1,-28%,4%,-16%,4%,0%,-3%
CC(C)Oc1ccc(S(=O)(=O)N2CCOCC2)cc1NC(=O)C1=NN(c2ccccc2)C(=O)CC1,-8%,?,0%,3%,-9%,?
COc1ccc(Cc2c(-c3ccc(F)cc3)nc3c4ccccc4ccn23)c(C)c1,nt,?,-1%,nt,nt,?
Cc1c(OC(C)C(=O)NCc2ccncc2)ccc2c3c(c(=O)oc12)CCCC3 (stereo not drawn),0%,?,-5%,8%,0%,21µM*
Cc1ccc(Cc2nnc(SCC(=O)Nc3c(C)cccc3C)[nH]c2=O)cc1,-2%,6.5µM*,-4%,6%,-15%,?
C=CCN1C(c2ccccc2)=CS/C1=C(\C#N)c1nnc2n1CCCCC2,-5%,?,-17%,8%,2%,?
O=C(Nc1ccc(N2CCN(C(=O)c3ccco3)CC2)c(Cl)c1)c1cccs1,-4%,21µM*,-9%,6%,17%,21µM*
O=C(c1cccc(F)c1)N1CCC2(CC1)CN(c1ccccc1)C2,-14%,16µM*,nt,nt,-11%,7.3µM*
COc1cc2c(cc1OC)CN(c1ccc(-c3ccccc3OC)nn1)CC2,-7%,23µM*,-23%,4%,-8%,?
Cc1cc(=O)[nH]c(SCc2ccc(Cl)cc2Cl)n1,2%,23µM*,-10%,nt,5%,-19%
COc1ccccc1CNC(=O)c1cc(S(=O)(=O)N2CCCCCC2)cn1C,2%,-17%,nt,8%,12%,-10%
COc1ccccc1CN(C)C(=O)CN1CCN(CC(=O)Nc2ccccc2Cl)CC1,-16%,23µM*,1%,0%,11%,23µM*
COc1ccc(-c2nc3ccccc3n2Cc2ccccc2)cc1COc1ccc(NC(C)=O)cc1,nt,nt,nt,-2%,nt,nt
COC(=O)Cn1c(=O)oc2ccc(C)cc21,2%,?,27µM*,5%,-11%,?
Cc1cc(C)nc(S[C@@H]2C[C@@H](C(=O)N3CCCN(C)CC3)N(Cc3cc(F)ccc3F)C2)n1,nt,-6%,nt,nt,nt,-8%
CC1=NN(C(=O)Cn2ccc([N+](=O)[O-])n2)C(O)(C(F)(F)F)C1 (stereo not drawn),0%,5.8µM*,1%,1%,-2%,5.8µM*
NC(=S)N/N=C/c1ccc(C(F)(F)F)cc1,1%,16µM*,1%,-6%,-15%,21µM*
CCC(=O)N1CCc2cc(S(=O)(=O)NCCC(=O)N3CCN(c4cccc(OC)c4)CC3)ccc21,2%,13µM*,-7%,5%,9%,?
CC(C)(C)c1cc(C(C)(C)C)c2oc(=O)c(-c3nc4ccccc4[nH]3)cc2c1,-16%,8.2µM*,nt,2%,6%,9.2µM*
SMILES,KAT2A inh,TDP1 cell noCPT,PLK1 PBD block,TDP1 block,VDR inh,DT40 TDP1 CPT
CCOc1cc(CNC(C)(C)CO)cc(Br)c1OCc1ccc(Cl)cc1Cl,-6%,21µM*,2%,4%,-2%,21µM*
CCc1c(-c2ccc(Cl)cc2)ncn1Cc1cccc(-c2ccccc2)c1,nt,7.3µM*,-18%,nt,nt,6.5µM*
Cc1cc(C(=O)N/N=C/c2cccc([N+](=O)[O-])c2O)n[nH]1,-3%,?,-8%,0%,-2%,?
COc1ccccc1CNc1ncnc2ccc(-c3cccc(C#N)c3)cc12,-9%,?,nt,nt,-1%,?
CCCCNC(=O)CSc1ccc(S(=O)(=O)N2CCOCC2)cn1,-6%,-22%,-13%,2%,10%,-6%
COc1ccc(CN2CCN(c3ncnc4scc(-c5ccc(F)cc5)c34)CC2)cc1,0%,21µM*,0%,nt,-3%,16µM*
CCCCCCCCCCCCCCCCCC(=O)NCCc1ccc(O)c(O)c1,nt,nt,nt,8%,nt,nt
Cc1ccc(Cl)cc1N1CCN(C(=O)c2cc(S(=O)(=O)N3CCCCC3)cn2C)CC1,-15%,21µM*,nt,4%,3%,13µM*
COc1cccc(NS(=O)(=O)c2cc(C)ccc2OC)c1,2%,?,8.4µM*,2%,?,?
CCNC(=S)NNC(=O)c1cc(-c2ccccc2C)nc2ccccc12,?,-29%,-14%,1%,-7%,-11%
O=C(Nc1cccc(NC(=O)c2ccccc2Cl)c1)c1ccc([N+](=O)[O-])o1,-12%,5.8µM*,-24%,0%,2%,8.2µM*
CCN(CC)CCCN(C(=O)c1ccc(Br)cc1)c1nc(-c2ccc(OC)cc2)cs1,0%,?,-1%,nt,4%,-104%
CCOC(=O)c1ccc(NC(=O)c2c(NC(C)=O)sc3c2CCC(C)C3)cc1 (stereo not drawn),-4%,?,nt,nt,-5%,?
CC[C@]12c3[nH]c4ccc(Cl)cc4c3CCN1C(=O)[C@@H](CC(=O)NCc1ccc(OC)c(OC)c1)C[C@@H]2C(=O)N1CCN(C(=O)C2CC2)CC1,-6%,16µM*,-4%,0%[56.1 µM],-7%,?
COc1ccc(CC(N)c2csc(NC(=O)Nc3ccccc3-c3ccccc3)n2)cc1 (stereo not drawn),nt,?,-1%,nt,nt,?
Cc1ccc(NC(=O)CSc2cc(=O)n(C)c3ccc(Cl)cc23)c(Br)c1,1%,?,nt,3%,-1%,?
